# Source: PubChem BioAssay (NCATS)
# Records with an inconclusive call do not appear. Where a call stands in place of a potency, no number is given. Calls of active or inactive are those of the source. Calls follow the shape of the dose curve; as a rule, active = well fitted curve in the direction sought with a large enough effect; inconclusive = small, poorly fitted or top-dose-only effect, or another doubt; inactive = no such curve, though single readings can be large; an effect the other way counts as inactive or inconclusive.
# What was measured:
# [1] = qHTS assay to identify small molecule inhibitors of chordoma cells - UCH-2 (AID 1259356); settings: UCH-2 chordoma viability, CellTiter-Glo ATP luminescence, 48 h; series mostly up to 46.1 µM
# [2] = P-glycoprotein substrates identified in KB-8-5-11 adenocarcinoma cell line, qHTS therapeutic library screen (AID 1346987); settings: KB-8-5-11 (P-gp overexpressing) viability, CellTiter-Glo, 72 h; series mostly up to 44.5 µM; also: nearly all actives have a fitted effect of over 65% in size; also: potency is read from the fitted curve at half-maximal effect
# Outline: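 KB-8-5-11: colchicine-selected sub-line of KB-3-1 over-expressing P-gp; assay medium lacked colchicine. 72 h drug exposure at 37 degree C, CellTiter-Glo.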
# [3] = Identifying Small Molecule Inhibitors of Pancreatic Cancer Stem Cells (SN12C, Adherent) (AID 1259358); settings: viability/growth inhibition;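 also: potency is read from the fitted curve at half-maximal effect; cell survival measured after 48 h of compound exposure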
# Outline: (§1)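 Pre-formed 14-day tumor spheroids or adherent cells dosed and incubated 48 h, 37C, 5% CO2. Viability assessed by CellTiter-Glo.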
# [4] = Identifying Small Molecule Inhibitors of Pancreatic Cancer Stem Cells (Panc1, Spheroid) (AID 1259359); settings: Panc1 spheroid cancer stem cell viability;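 also: potency is read from the fitted curve at half-maximal effect; compound exposure lasted 48 h before reading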
# Outline: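 Endpoint: ATP-based luminescence, 48 h drug exposure. Bortezomib at 9.2 uM final as full-kill control; DMSO vehicle as negative control; activity normalized between vehicle and cell-free wells.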
# [5] = Identifying Small Molecule Inhibitors of Pancreatic Cancer Stem Cells (SN12C, Spheroid) (AID 1259360); settings: SN12C spheroid viability; also: potency is read from the fitted curve at half-maximal effect
# Source text: Progenitor-like cancer cells, often referred to as cancer stem cells (CSC), are believed to be the drivers of therapeutic resistance and rapid recurrence. CSCs are postulated to reside in specific niches characterized by low oxygen tension, limited nutrient supply, and high redox load. Selectively targeting CSC, alone or in combination with cytotoxic agents, as a means to produce durable remissions is an appealing concept. Modeling these cells in in vitro setting is an important step in finding new therapies and/or targets. Multiple reports highlight that forcing cells in culture into 3-dimensionaly architectures (spheroids) re-establishes key progenitor-like transcriptional signatures. Pancreatic cancer is among the diseases with the most dismal outlook which is driven, largely, by recurance following front-line therapies. […]
# Multicellular tumor spheroids from Panc1, MiaPaCa-2, and the primary low-passage tissue culture line SB.06 were seeded in stem cell media (SCM) in nonadherent 6-well plates coated with hydrogel (Corning Life Sciences, Chelmsford, Mass) and pancreatic spheres generated for 14 days before screening. […] Plates were incubated at room temperature for 10 minutes prior to reading the luminescence on the Viewlux (PerkinElmer). […]
# [6] = Identifying Small Molecule Inhibitors of Pancreatic Cancer Stem Cells (A278, Adherent) (AID 1259361);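 also: viability read after 48 h compound exposure; nearly all actives have a fitted effect of over 35% in size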
# Outline: as §1
compound,measurement,setting,value
CCN(CC)CCOC(=O)C(c1ccccc1)C1CCCCC1 (centres undefined),Potency,[1],inactive
same,Potency,[2],inactive
COc1cccc2c1C(=O)c1c(O)c3c(c(O)c1C2=O)C[C@@](O)(C(=O)CO)C[C@@H]3O[C@H]1C[C@H](N)[C@H](O)[C@H](C)O1,Potency,[1],inactive
same,Potency,[3],3.32 µM (active)
same,Potency,[4],5.9 µM (active)
same,Potency,[5],18.7 µM (active)
same,IC50 (viability decrease),[6],0.418 µM (active)
same,Potency,[2],inactive
C[C@H](O)C(=O)Nc1c(I)c(C(=O)NC(CO)CO)c(I)c(C(=O)NC(CO)CO)c1I,Potency,[1],inactive
same,Potency,[2],inactive
OCc1ccccc1O,Potency,[1],inactive
same,Potency,[2],inactive
CN1CCN(C(c2ccccc2)c2ccccc2)CC1,Potency,[1],inactive
same,Potency,[2],inactive
COc1cc(OC)cc(OC)c1,Potency,[1],inactive
same,Potency,[2],inactive
O=C1OC2(c3ccc(O)cc3Oc3cc(O)ccc32)c2ccccc21,Potency,[1],inactive
same,Potency,[2],inactive
O=C1OCCN1/N=C/c1ccc([N+](=O)[O-])o1,Potency,[1],inactive
same,Potency,[2],inactive
C=C(CC)C(=O)c1ccc(OCC(=O)O)c(Cl)c1Cl,Potency,[1],inactive
same,Potency,[2],inactive
C[C@]12CCC(=O)C=C1CC[C@H]1[C@@H]3CC[C@](O)(C(=O)CO)[C@@]3(C)C[C@H](O)[C@@]12F,Potency,[1],inactive
same,Potency,[2],inactive
OC[C@H]1O[C@@H](n2cnc3c(=S)nc[nH]c32)[C@H](O)[C@@H]1O,Potency,[1],inactive
same,Potency,[2],1.84 µM (active)
COc1c2occc2c(OC)c2c(=O)cc(C)oc12,Potency,[1],inactive
same,Potency,[2],inactive
CCCCCCCCCCOCC(O)CN (centres undefined),Potency,[1],inactive
same,Potency,[2],inactive
CC(=O)N(O)CCCCCNC(=O)CCC(=O)N(O)CCCCCNC(=O)CCC(=O)N(O)CCCCCN,Potency,[1],inactive
same,Potency,[2],inactive
Cc1c(C(C)C)c(=O)n(-c2ccccc2)n1C,Potency,[1],inactive
same,Potency,[2],inactive
CC(=O)Oc1ccc2c(c1)CC[C@@H]1[C@@H]2CC[C@]2(C)[C@@H](O)CC[C@@H]12,Potency,[1],inactive
same,Potency,[2],5.17 µM (active)
CC1(C)O[C@@H]2C[C@H]3[C@@H]4CCC5=CC(=O)CC[C@]5(C)[C@@]4(F)[C@@H](O)C[C@]3(C)[C@]2(C(=O)CCl)O1,Potency,[1],inactive
same,Potency,[2],inactive
CNCCC=C1c2ccccc2CCc2ccccc21,Potency,[1],inactive
same,Potency,[2],20.6 µM (active)
CC1(C)O[C@@H]2[C@@H](CO[C@@]3(COS(N)(=O)=O)OC(C)(C)O[C@@H]23)O1,Potency,[1],inactive
same,Potency,[2],inactive
CCCCCCc1ccc(O)cc1O,Potency,[1],inactive
same,Potency,[2],inactive
CC(Cc1ccccc1)(NC(=O)CN)c1ccccc1 (centres undefined),Potency,[1],inactive
same,Potency,[2],inactive
NC(CS)C(=O)O (centres undefined),Potency,[1],inactive
same,Potency,[2],inactive
COc1cc(/C=C/C(=O)O[C@H]2CC[C@]34C[C@]35CC[C@]3(C)[C@@H]([C@H](C)CCC=C(C)C)CC[C@@]3(C)[C@@H]5CC[C@H]4C2(C)C)ccc1O,Potency,[1],inactive
same,Potency,[2],inactive
CCCC1O[C@@H]2C[C@H]3[C@@H]4CCC5=CC(=O)C=C[C@]5(C)[C@H]4[C@@H](O)C[C@]3(C)[C@]2(C(=O)CO)O1 (some centres undefined),Potency,[1],inactive
same,Potency,[2],inactive
CCN(CC)C(=O)/C(C#N)=C/c1cc(O)c(O)c([N+](=O)[O-])c1,Potency,[1],inactive
same,Potency,[2],inactive
CN1[C@@H]2CC[C@H]1CC(OC(=O)c1c[nH]c3ccccc13)C2 (some centres undefined),Potency,[1],inactive
same,Potency,[2],inactive
CC(C)(C)CC(C)(C)c1ccc(O)c(Cc2ccc(Cl)cc2Cl)c1,Potency,[1],inactive
same,Potency,[2],23.1 µM (active)
Cc1c(C)n(Cc2ccccc2)c2ccc(C(=O)OCCN(C)C)cc12,Potency,[1],inactive
same,Potency,[2],23.1 µM (active)
O=c1ccc2ccccc2o1,Potency,[1],inactive
same,Potency,[2],inactive
CCOc1ccc(NC(=O)CC(C)O)cc1 (centres undefined),Potency,[1],inactive
same,Potency,[2],inactive
C[C@]12CC[C@@H]3c4ccc(O)cc4CC[C@H]3[C@@H]1CC[C@@H]2O,Potency,[1],inactive
same,Potency,[2],6.51 µM (active)
CCCCC(=O)O[C@]1(C(=O)CO)CC[C@H]2[C@@H]3CCC4=CC(=O)CC[C@]4(C)[C@H]3[C@@H](O)C[C@@]21C,Potency,[1],inactive
same,Potency,[2],inactive
Nc1ccc(/C=C/c2ccc(N)cc2S(=O)(=O)O)c(S(=O)(=O)O)c1,Potency,[1],inactive
same,Potency,[2],inactive
Cc1cc(O)c(C(C)C)cc1Cl,Potency,[1],inactive
same,Potency,[2],inactive
CN1CCC[C@@H]1c1cccnc1,Potency,[1],inactive
same,Potency,[2],inactive
CN(C)CCOc1ccccc1Cc1ccccc1,Potency,[1],inactive
same,Potency,[2],inactive
CC1(C)O[C@@H]2C[C@H]3[C@@H]4C[C@H](F)C5=CC(=O)CC[C@]5(C)[C@H]4[C@@H](O)C[C@]3(C)[C@]2(C(=O)CO)O1,Potency,[1],inactive
same,Potency,[2],inactive
CCn1cc(C(=O)O)c(=O)c2cnc(N3CCCC3)nc21,Potency,[1],inactive
same,Potency,[2],inactive
CC(=O)OCC(=O)[C@@]12N=C(C)O[C@@H]1C[C@H]1[C@@H]3CCC4=CC(=O)C=C[C@]4(C)[C@H]3[C@@H](O)C[C@@]12C,Potency,[1],inactive
same,Potency,[2],inactive
COC(=O)[C@@H]1CC2=CC(=O)CC[C@]2(C)[C@@]23O[C@@H]2C[C@@]2(C)[C@@H](CC[C@@]24CCC(=O)O4)[C@H]13,Potency,[1],inactive
same,Potency,[2],inactive
